Here are results for 29 molecules from PubChem BioAssay AID488969 (Vanderbilt High Throughput Screening Facility, 2010).

Over roughly 110,000 compounds, “z-score” has its median near -0.1; the highest 2% begin near 2. The list comes from a sample in which the highest values are over-represented; it also holds similar structures and randomly drawn compounds.

Metabotropic glutamate receptor 8 (Rattus norvegicus), sequence (P70579 whole entry, looked up): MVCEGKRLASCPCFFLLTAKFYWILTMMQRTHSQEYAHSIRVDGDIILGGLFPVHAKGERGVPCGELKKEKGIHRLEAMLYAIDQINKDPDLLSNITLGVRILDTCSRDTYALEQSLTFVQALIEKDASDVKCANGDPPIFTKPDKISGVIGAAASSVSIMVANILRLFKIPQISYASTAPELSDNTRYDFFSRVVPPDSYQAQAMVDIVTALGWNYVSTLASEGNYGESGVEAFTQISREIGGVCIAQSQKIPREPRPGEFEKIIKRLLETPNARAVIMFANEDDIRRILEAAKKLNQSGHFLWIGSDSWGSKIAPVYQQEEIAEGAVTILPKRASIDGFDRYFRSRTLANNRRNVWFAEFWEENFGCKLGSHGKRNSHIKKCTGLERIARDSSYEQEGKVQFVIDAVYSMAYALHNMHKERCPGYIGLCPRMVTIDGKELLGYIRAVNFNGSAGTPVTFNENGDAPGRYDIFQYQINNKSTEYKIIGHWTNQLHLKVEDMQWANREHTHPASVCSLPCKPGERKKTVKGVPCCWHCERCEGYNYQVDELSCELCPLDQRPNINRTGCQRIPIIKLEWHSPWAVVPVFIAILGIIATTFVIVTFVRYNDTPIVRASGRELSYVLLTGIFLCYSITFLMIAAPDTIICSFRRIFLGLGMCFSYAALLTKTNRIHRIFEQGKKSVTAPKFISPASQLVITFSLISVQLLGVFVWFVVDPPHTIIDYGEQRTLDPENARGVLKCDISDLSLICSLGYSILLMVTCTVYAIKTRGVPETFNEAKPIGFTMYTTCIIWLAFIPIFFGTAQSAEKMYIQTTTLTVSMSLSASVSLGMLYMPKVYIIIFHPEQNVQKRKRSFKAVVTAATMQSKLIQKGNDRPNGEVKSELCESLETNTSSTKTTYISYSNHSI

The assay addresses Metabotropic glutamate receptor 8 (Rattus norvegicus) (UniProt P70579). Kind of assay: mGluR8 Gi/Go-coupled signaling modulation – cell-based, rat, thallium flux, HTS, primary screen (AID 488969). The settings on record: HEK293 rat mGluR8, GIRK (G protein-gated inwardly rectifying potassium channel) thallium flux, FluoZin2; at 10 µM; stronger effect = higher value; submaximal glutamate (EC20) added with thallium.
Turning to `CCS(=O)(=O)N1CCN(c2ccc(Cl)cc2[N+](=O)[O-])CC1`, the z-score was 0.325.

`COc1ccc(-n2nc3ccccc3n2)cc1`: the z-score came to 0.249.

For `O=C(COc1ccc(Br)cc1Cl)NC(=S)N1CCc2ccccc21`, the z-score was 2.28.

In the case of `O=C(N1CCOCC1)N1CCN(C(=O)N2CCOCC2)CC1`, the z-score is -0.108.

In turn, `O=C(Cc1c(F)cccc1Cl)NCC1CCCO1` (centres undefined) registered a z-score of 0.148.

With `O=C1Nc2ccccc2SC(c2ccccc2)C1O` (centres undefined), the z-score was -0.0924.

For `Clc1ccccc1CSc1nnc(-c2ccccn2)n1Cc1ccco1`, the z-score was found to be 0.314.

Molecule `Cc1nn2c(-n3ccnc3C)c3c(nc2c1-c1ccccc1)CCC3` gave a z-score of -0.311.

For the molecule `CCOC(=O)N1CCC(N2C(=O)c3ccc(C(=O)NCc4ccco4)cc3C2=O)CC1`, the z-score was -0.36.

With `COc1ccc(N2C(=O)CC(N3CCN(c4ccc(C(=O)c5cccnc5)cc4)CC3)C2=O)cc1` (centres undefined), the z-score was -0.186.

Molecule `COc1ccc(/C=N/n2c(-c3cccs3)n[nH]c2=S)cc1` gave a z-score of 2.46.

As for `COc1ccc(/C=N/NC(=O)C[n+]2ccccc2)c(OC)c1OC`, the z-score was -0.273.

As to `CC1(C)CC(=O)C/C(=N\NC(=O)Cc2ccccc2)C1`, the z-score is -0.224.

With `Cc1ccc(C)c(Oc2ncnc(N)c2[N+](=O)[O-])c1`, the z-score was 0.623.

Consider `C/C(=C\C(=O)c1ccc(Br)cc1)NCc1ccccc1`, for which the z-score is -0.0992.

Take `CCOC(=O)/C=C/C(=O)Nc1ccccc1-c1ccccc1NC(=O)/C=C/C(=O)OCC`: the z-score was -0.138.

Molecule `COc1ccc(Nc2ccc(S(=O)(=O)N3CCCCC3)cc2[N+](=O)[O-])cc1OC` had a z-score of 2.43.

As for `O=C1COc2ccc(C(=O)c3ccccc3C(=O)NCc3ccco3)cc2N1`, the z-score was 0.0372.

`COc1ccc(/C=C2/SC(=O)N(CC(O)Cn3c4ccccc4c4ccccc43)C2=O)cc1` (centres undefined) registered a z-score of -0.167.

On to `O=C(Nc1cccc(C(=O)N2CCOCC2)c1)c1ncn[nH]1`, for which the z-score was -0.145.

The molecule `O=C(CN1C(=O)NC2(CCc3ccccc32)C1=O)Nc1ccc(N2CCOCC2)cc1` (centres undefined) had a z-score of -0.205.

As to `CCOC(=O)C(=O)N=Nc1c(O)[nH]c2ccccc12`, the z-score is -0.0577.

On to `CCOc1ccc(C(F)(F)F)cc1NC(=O)COc1ccc(C(F)(F)F)cc1[N+](=O)[O-]`, for which the z-score was -0.107.

`CC(C)(C)NCCCCOc1ccc(F)cc1` had a z-score of 2.98.

`CC(C)c1ccc(/C=N/Nc2ccc(C(=O)O)cc2)cc1`: the z-score is -0.222.

In turn, `O=C(NCc1ccc(F)cc1)c1cnc2n(c1=O)CCS2` registered a z-score of 2.18.

Regarding `Cc1ccc(NC(=O)c2cc(S(=O)(=O)c3ccccc3)ccc2Cl)cc1`, the z-score is -0.0678.

In the case of `c1ccc(-c2ccccc2-c2nc(-c3ccncc3)no2)cc1`, the z-score worked out at -0.475.

`Cc1cccc(N(C(=O)c2sc(C)nc2C)C(C(=O)NCc2ccco2)c2ccccc2)c1` (centres undefined): the z-score is -1.18.
